Some test systems named below: NCI-H23 lung; NCI-H226 lung; NCI-H322M lung; HOP-62 NSCLC; NCI-H460 lung; HOP-92 NSCLC; NCI-H522 lung; A549/ATCC NSCLC; 786-0 renal; COLO 205 colon.
What all share (assay): NCI-60 one-dose screen, 48 h (100 = growth as untreated, 0 = no growth, -100 = all killed)
What all share (details): 10 µM unless noted

Each structure is given as a SMILES string. The panel holds about 83,000 compounds, 20% with a hit somewhere; the sample as a whole holds those more often.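 Results are percent growth after 48 hours of single-concentration exposure. 100 means growth as in untreated cells, lower positive values show inhibition; negative values down to -100 show cell death.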 A number with no mark means an inactive call. Calls of active or inactive are those of the source. Rule for the calls: active = growth percent below 10; inactive = the rest.

For the compound `O=S(=O)(NCCCNc1nccc(-c2c(-c3ccc(O)cc3)nc3sccn23)n1)c1ccc(F)cc1`, the growth was 1.81% (active) in the assay with NCI-H23 lung; 3.13% (active) in the assay with NCI-H226 lung; 17.6% with NCI-H322M lung; 10% with HOP-62 NSCLC; 1.37% (active) in the assay on NCI-H460 lung; 12.3% in the assay on HOP-92 NSCLC. For the same compound, the growth in the assay on NCI-H522 lung is -1.49% (active); in the assay with A549/ATCC NSCLC it was 15.9%; in the assay with 786-0 renal, 16.4%; with COLO 205 colon, 1.03% (active).
Regarding `Cc1nn(-c2ccc(Cl)cc2)c(=O)n1CCOc1ccccc1Cl`, the growth in the assay on NCI-H23 lung is 91.6%; with NCI-H226 lung it was 103%; in the assay on NCI-H322M lung it was 111%; in the assay on HOP-62 NSCLC, 75.2%; in the assay with NCI-H460 lung it was 87.2%; with HOP-92 NSCLC, 78.4%. Moreover, the growth in the assay with NCI-H522 lung was 116%; in the assay with A549/ATCC NSCLC, 89.9%; with 786-0 renal, 93.7%; in the assay on COLO 205 colon, 101%.
Regarding `CC(=O)OCC1OC(OCC2OC(OC(C)=O)C(OC(C)=O)C(OC(C)=O)C2OC(C)=O)C(OC(C)=O)C(OC(C)=O)C1OC(C)=O` (stereo not given), the growth is 103% with NCI-H23 lung; 83.1% in the assay on NCI-H226 lung; 101% in the assay with NCI-H322M lung; 97.5% in the assay with HOP-62 NSCLC; 104% in the assay with NCI-H460 lung; 91.7% with HOP-92 NSCLC. Further, the growth was 104% in the assay on NCI-H522 lung, 94.4% in the assay on A549/ATCC NSCLC, 103% in the assay with 786-0 renal and 107% in the assay with COLO 205 colon.
Turning to `CCCCCCCCCCC/C=C\C[C@H](O)C/C=C1/C(=O)C=C[C@@H]1C/C=C\CCCC(=O)OC`, the growth was -25.2% (active) with NCI-H23 lung; -45.9% (active) in the assay on NCI-H226 lung; 69.8% in the assay on NCI-H322M lung; -16.1% (active) in the assay with HOP-62 NSCLC; -31.4% (active) in the assay on NCI-H460 lung; -13.6% (active) in the assay with HOP-92 NSCLC. Also, the growth was -41.9% (active) in the assay with NCI-H522 lung, 15.6% in the assay with A549/ATCC NSCLC, -3.32% (active) with 786-0 renal and -45.9% (active) with COLO 205 colon.
For the compound `O=C1C2=C(C(=O)c3c(O)ccc(O)c31)N(c1cccnc1)Cc1ccccc1O2`, the growth in the assay on NCI-H23 lung is -5.92% (active); in the assay on NCI-H226 lung, 19.2%; in the assay with NCI-H322M lung, 23.9%; in the assay on HOP-62 NSCLC it was -3.72% (active); in the assay with NCI-H460 lung, 7.48% (active); with HOP-92 NSCLC, -89.9% (active). The growth in the assay on NCI-H522 lung is -77.9% (active); in the assay on A549/ATCC NSCLC, 31.6%; in the assay with 786-0 renal, -86.7% (active); in the assay on COLO 205 colon, -60.9% (active).
As for `O=C(Nc1ccc(F)cc1)c1cc([N+](=O)[O-])ccc1O`, the growth in the assay with NCI-H23 lung was 50.1%; in the assay with NCI-H226 lung, 88.3%; with NCI-H322M lung, 64.3%; with HOP-62 NSCLC, 65.2%; in the assay on NCI-H460 lung it was 64.2%; in the assay with HOP-92 NSCLC it was 15.7%. Besides, the growth with NCI-H522 lung was 15.3%; in the assay on A549/ATCC NSCLC, 68.1%; in the assay on 786-0 renal, 80.2%; in the assay with COLO 205 colon, 81.5%.
In the case of `Cc1cc2c(C(C)C)c(O)c(O)c(C=NCCCCCCC(=O)O)c2c(O)c1-c1c(C)cc2c(C(C)C)c(O)c(O)c(C=NCCCCCCC(=O)O)c2c1O`, the growth was 21.8% in the assay with NCI-H23 lung; 74.7% in the assay with NCI-H226 lung; 38.9% in the assay on NCI-H322M lung; 39.3% with HOP-62 NSCLC; 13.1% with NCI-H460 lung; 13.8% with HOP-92 NSCLC. Also, the growth was 9.55% (active) in the assay on NCI-H522 lung, 30.7% in the assay on A549/ATCC NSCLC, 38.2% in the assay on 786-0 renal and 14.6% in the assay on COLO 205 colon.
Turning to `CCOC(=O)C(Cc1ccccc1)n1c(O)c(C=Nc2ccc(C(=O)OCCN(CC)CC)cc2)sc1=O` (stereo not given), the growth was 102% in the assay on NCI-H23 lung; 96.7% with NCI-H226 lung; 94.4% in the assay with NCI-H322M lung; 103% in the assay on HOP-62 NSCLC; 99.3% with NCI-H460 lung; 84.2% in the assay with HOP-92 NSCLC. Besides, the growth is 85.7% with NCI-H522 lung, 74.4% in the assay with A549/ATCC NSCLC, 90.8% with 786-0 renal and 95.5% with COLO 205 colon.
For the compound `CC(=O)Nc1nc(C(=O)N2N=C(C)/C(=C/c3ccc(Cl)cc3)C2=O)cs1`, the growth in the assay with NCI-H23 lung is 102%; with NCI-H226 lung it was 106%; in the assay with NCI-H322M lung, 99%; in the assay with HOP-62 NSCLC it was 97%; in the assay with NCI-H460 lung it was 105%; in the assay with HOP-92 NSCLC it was 95.7%. Besides, the growth with NCI-H522 lung was 44.7%; in the assay on A549/ATCC NSCLC, 103%; with 786-0 renal it was 100%; in the assay on COLO 205 colon, 104%.
With `COc1cc(CCn2nnc3c(Nc4ccc(N5CCOCC5)cc4)ncnc32)cc(OC)c1`, the growth in the assay on NCI-H23 lung is 95.1%; in the assay with NCI-H226 lung it was 90.7%; with NCI-H322M lung, 111%; with HOP-62 NSCLC, 104%; in the assay on NCI-H460 lung it was 98.4%; with HOP-92 NSCLC, 47.3%. Further, the growth was 88.5% in the assay on NCI-H522 lung, 98.1% in the assay on A549/ATCC NSCLC, 107% in the assay with 786-0 renal and 94.9% in the assay on COLO 205 colon.
`COc1ccc(C(=O)c2cc(OC)c(OC)c(OC)c2)cc1/C=C/C(=O)c1ccc(O)cc1`: the growth was 18.5% with NCI-H23 lung; 58.5% in the assay with NCI-H226 lung; 70.7% in the assay with NCI-H322M lung; 88.9% with HOP-62 NSCLC; 9.99% (active) in the assay on NCI-H460 lung; 42.8% in the assay with HOP-92 NSCLC. For the same compound, the growth with NCI-H522 lung was -79.3% (active); in the assay with A549/ATCC NSCLC, 68.9%; in the assay with 786-0 renal, 26.4%; in the assay with COLO 205 colon, 54.3%.
As for `O=[N+]([O-])c1cccc(-c2cc(-c3cc(Br)ccc3O)[nH]n2)c1`, the growth with NCI-H23 lung was 28.5%; with NCI-H226 lung, 52.6%; in the assay on NCI-H322M lung it was 24.4%; with HOP-62 NSCLC it was 25.2%; in the assay with NCI-H460 lung it was 7.48% (active); in the assay with HOP-92 NSCLC it was 4.45% (active). Also, the growth with NCI-H522 lung was 15.1%; in the assay on A549/ATCC NSCLC, 21.7%; with 786-0 renal, 27.2%; in the assay with COLO 205 colon, 17.6%.
For the compound `Cc1cc2c(C(C)C)c(O)c(O)c(C=NCCCCC(=O)O)c2c(O)c1-c1c(C)cc2c(C(C)C)c(O)c(O)c(C=NCCCCC(=O)O)c2c1O`, the growth is 33.8% with NCI-H23 lung; 85.2% in the assay on NCI-H226 lung; 46% in the assay with NCI-H322M lung; 50% in the assay with HOP-62 NSCLC; 23.8% in the assay with NCI-H460 lung; 22.6% in the assay on HOP-92 NSCLC. In addition, the growth was 23.4% in the assay with NCI-H522 lung, 49.1% with A549/ATCC NSCLC, 49.1% with 786-0 renal and 41.1% in the assay with COLO 205 colon.
With `CCCCCCc1nc2c(c(C)nn2-c2ccccc2)c2c1CCCCC2`, the growth with NCI-H23 lung is 100%; in the assay on NCI-H226 lung it was 89.2%; in the assay on NCI-H322M lung, 110%; in the assay with HOP-62 NSCLC it was 91.3%; in the assay with NCI-H460 lung, 110%; in the assay with HOP-92 NSCLC, 91.5%. The growth with NCI-H522 lung is 93.2%; in the assay on A549/ATCC NSCLC it was 103%; with 786-0 renal it was 108%; with COLO 205 colon, 107%.
